Experimental data reported in PubChem BioAssay.
Calls of active or inactive are those of the source. Unless noted, how the calls were made is not given here.

How the values were obtained:
[1] = tested on: Wnt5a (protein binding on small-molecule microarray); assay: small molecules binding Wnt5a protein – biophysical, small-molecule microarray, 635/667 nm fluorescence, primary screen (AID 1142); conditions: 635 nm fluorescence, higher = more signal;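 further: fluorescence read at 667 nm with signal to noise per printed feature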
[2] = ATP-based viability of Huh7 replicon cells – cell-based, CellTiter-Glo luminescence, basal, 48 h, cytotoxicity control for HCV replication inhibitor project, primary screen (AID 1143); conditions: higher = more signal, called active from +8 up or from −8 down;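 further: Huh7 hepatoma cells carrying a hepatitis C replication reporter with no stimulus; test concentration not given here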
[3] = Pseudomonas biofilm growth suppression – PAO1 strain, BacTiter-Glo luminescence, LB-PBS, primary screen (AID 1144); conditions: P. aeruginosa PAO1 biofilm, 12 h, higher = more signal
[4] = basal CRE-LacZ reporter activity in PC12 – cell-based, unstimulated, primary screen (AID 1145); conditions: no forskolin, luminescence, 4.5 h, higher = more signal, called active from +8 up or from −8 down
[5] = forskolin-driven CRE-LacZ activity in PC12 – cell-based, CRE-LacZ reporter, forskolin-stimulated, primary screen (AID 1146); conditions: luminescence, 4.5 h, higher = more signal, called active from +8 up or from −8 down;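 further: PC12 cells with 6xCRE LacZ reporter stimulated by forskolin 10 µM; beta-galactosidase reporter signal reflecting CREB driven transcription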
[6] = target: Streptavidin (Streptomyces avidinii) (UniProt P22629); assay: compounds binding control protein streptavidin – biophysical, small-molecule microarray, 635/667 nm fluorescence, artefact control for SMM compound annotation, primary screen (AID 1147); conditions: higher = more signal;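 further: signal reflects streptavidin binding to arrayed compounds as a control protein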
Chain of Streptavidin (Streptomyces avidinii) (P22629 whole entry, looked up): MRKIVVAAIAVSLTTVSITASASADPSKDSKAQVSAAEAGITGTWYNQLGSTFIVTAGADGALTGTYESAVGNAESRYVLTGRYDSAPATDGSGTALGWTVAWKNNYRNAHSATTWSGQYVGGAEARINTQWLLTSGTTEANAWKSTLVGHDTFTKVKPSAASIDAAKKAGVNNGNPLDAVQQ

[7] = probe aInhba binding on compound microarray – biochemical, small-molecule microarray, 635/667 nm fluorescence, primary screen (AID 1148); conditions: higher = more signal;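 further: score merges 667nm spot fluorescence with signal-to-noise for antibody binding to printed compounds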
Torsin-1A (Homo sapiens) [8] = target: Torsin-1A (Homo sapiens) (UniProt O14656); assay: TOR1A wild-type binding on microarray – cell lysate, small-molecule microarray, lysate, 635/667 nm, primary screen (AID 1149); conditions: COS7 hTOR1A-WT lysate, 635 nm fluorescence, higher = more signal
Chain of Torsin-1A (Homo sapiens) (O14656 whole entry, looked up): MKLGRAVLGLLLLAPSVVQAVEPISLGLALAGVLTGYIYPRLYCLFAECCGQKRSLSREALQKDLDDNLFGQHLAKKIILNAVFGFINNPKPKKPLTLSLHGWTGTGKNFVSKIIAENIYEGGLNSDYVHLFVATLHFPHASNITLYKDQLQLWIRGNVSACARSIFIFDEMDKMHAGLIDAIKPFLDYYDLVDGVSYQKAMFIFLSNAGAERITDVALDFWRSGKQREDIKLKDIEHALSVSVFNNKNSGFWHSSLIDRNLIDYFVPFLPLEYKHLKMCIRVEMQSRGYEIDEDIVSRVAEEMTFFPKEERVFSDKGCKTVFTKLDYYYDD

Torsin-1A (Homo sapiens) [9] = target: Torsin-1A (Homo sapiens) (UniProt O14656); assay: torsin A mutant lysate binding on microarrays – cell lysate, small-molecule microarray, COS7 lysate, 635/667 nm fluorescence, primary screen (AID 1150); conditions: COS7 hTOR1A mutant lysate, 635 nm fluorescence, higher = more signal;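 further: score pools 667 nm emission and signal to noise measuring lysate protein binding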
[10] = tested on: Sonic hedgehog protein (Shh); assay: Sonic hedgehog microarray binding compounds – biochemical, small-molecule microarray, 635/667 nm fluorescence, primary screen (AID 1151); conditions: 635 nm fluorescence, higher = more signal;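 further: Shh protein binding to compounds spotted on small-molecule microarray slides; score combines spot fluorescence intensity with signal-to-noise across triplicate slides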
[11] = optical density shifts of acrAB sulA E. coli – strain DRC41, OD650, 48 h, E. coli filamentation inducer project, primary screen (AID 1152); conditions: higher = more signal, called active from +8 up or from −8 down;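 further: E. coli MC1000 strain DRC41 lacking acrAB efflux pump and sulA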
[12] = probe aLefty1 binding on compound microarray – biochemical, small-molecule microarray, 635/667 nm fluorescence, primary screen (AID 1153); conditions: higher = more signal;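 further: score merges spot fluorescence with signal-to-noise ratio from the scanned slide images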
[13] = plasmodial surface anion channel blockers, osmotic lysis – cell-based, P. falciparum Indochina, OD700, 1 h, primary screen (AID 1154); conditions: P. falciparum Indochina infected RBC osmotic lysis, higher = more signal, called active from +8 up or from −8 down
[14] = plasmodial surface anion channel blockers, osmotic lysis – cell-based, P. falciparum Indochina, OD700, 2 h, primary screen (AID 1155);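 further: lysis reports solute entry through the parasite surface anion channel PSAC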; conditions: P. falciparum Indochina infected erythrocytes, higher = more signal, called active from +8 up or from −8 down
[15] = changes in parasitized red cell lysis, either direction – P. falciparum Indochina, OD700, 3 h, PSAC antagonist project, primary screen (AID 1156); conditions: P. falciparum-infected erythrocytes, osmotic lysis, higher = more signal, called active from +8 up or from −8 down
[16] = plasmodial surface anion channel blockers, osmotic lysis – cell-based, P. falciparum Indochina, OD700, 18 h, primary screen (AID 1157); conditions: P. falciparum Indochina infected erythrocytes, osmotic lysis OD700, 18 h; higher = more signal, called active from +8 up or from −8 down
[17] = S6 kinase pathway phospho-S6 level changes – cell-based, A549, cytoblot, luminescence, serum-stimulated, primary screen (AID 1158); conditions: 5 h, higher = more signal;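 further: serum-stimulated A549 lung adenocarcinoma cells; signal is phosphorylated S6 detected by cytoblot immunostaining with HRP secondary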
[18] = target: NADPH oxidase 2 (Homo sapiens) (UniProt P04839); assay: compounds shifting NOX2 Amplex Red fluorescence – cell-based, HEK293-NOX2, PMA-stimulated, NOX inhibitor project, primary screen (AID 1159); conditions: 45 min, higher = more signal, called active from +8 up or from −8 down; further: test concentration not given here
Chain of NADPH oxidase 2 (Homo sapiens) (P04839 whole entry, looked up): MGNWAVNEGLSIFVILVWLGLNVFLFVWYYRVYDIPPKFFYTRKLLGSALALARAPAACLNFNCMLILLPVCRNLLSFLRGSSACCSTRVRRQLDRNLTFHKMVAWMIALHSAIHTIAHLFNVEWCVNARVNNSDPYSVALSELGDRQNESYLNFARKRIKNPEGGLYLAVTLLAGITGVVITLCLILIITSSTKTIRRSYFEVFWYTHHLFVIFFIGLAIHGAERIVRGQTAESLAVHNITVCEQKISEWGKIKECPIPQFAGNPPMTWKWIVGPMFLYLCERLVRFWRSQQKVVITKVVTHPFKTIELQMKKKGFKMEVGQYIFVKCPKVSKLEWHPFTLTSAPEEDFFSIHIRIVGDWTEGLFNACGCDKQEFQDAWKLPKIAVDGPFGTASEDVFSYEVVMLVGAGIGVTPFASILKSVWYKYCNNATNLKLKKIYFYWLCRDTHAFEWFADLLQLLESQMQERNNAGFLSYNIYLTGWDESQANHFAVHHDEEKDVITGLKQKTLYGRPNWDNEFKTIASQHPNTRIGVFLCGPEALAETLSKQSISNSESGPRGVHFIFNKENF

[19] = target: NADPH oxidase 4 (Homo sapiens) (UniProt Q9NPH5); assay: compounds shifting NOX4 Amplex Red fluorescence – cell-based, HEK293-NOX4, tetracycline-induced, NOX inhibitor project, primary screen (AID 1160); conditions: HEK293-NOX4, Amplex Red H2O2 fluorescence, 45 min; higher = more signal, called active from +8 up or from −8 down
Chain of NADPH oxidase 4 (Homo sapiens) (Q9NPH5 whole entry, looked up): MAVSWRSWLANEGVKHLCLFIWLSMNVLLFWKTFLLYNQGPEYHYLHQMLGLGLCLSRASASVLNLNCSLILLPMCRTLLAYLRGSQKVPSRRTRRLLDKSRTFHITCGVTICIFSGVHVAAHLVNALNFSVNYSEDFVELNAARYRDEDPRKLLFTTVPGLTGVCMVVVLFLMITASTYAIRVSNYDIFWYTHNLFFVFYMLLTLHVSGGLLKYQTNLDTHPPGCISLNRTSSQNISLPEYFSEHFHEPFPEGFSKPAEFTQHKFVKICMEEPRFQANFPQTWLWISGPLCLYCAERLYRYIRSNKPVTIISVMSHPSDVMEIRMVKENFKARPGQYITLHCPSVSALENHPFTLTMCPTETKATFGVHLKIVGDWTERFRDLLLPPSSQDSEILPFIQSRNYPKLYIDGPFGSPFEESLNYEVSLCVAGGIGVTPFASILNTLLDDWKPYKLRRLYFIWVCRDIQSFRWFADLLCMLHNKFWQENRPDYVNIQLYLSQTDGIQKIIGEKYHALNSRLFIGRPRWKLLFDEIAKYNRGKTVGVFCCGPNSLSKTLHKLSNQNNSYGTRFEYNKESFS

[20] = target: NADPH oxidase 5 (Homo sapiens) (UniProt Q96PH1); assay: compounds shifting NOX5 Amplex Red fluorescence – cell-based, HEK293-NOX5, NOX inhibitor project, primary screen (AID 1161); conditions: HEK293-NOX5, ionomycin, 45 min, higher = more signal
Chain of NADPH oxidase 5 (Homo sapiens) (Q96PH1 whole entry, looked up): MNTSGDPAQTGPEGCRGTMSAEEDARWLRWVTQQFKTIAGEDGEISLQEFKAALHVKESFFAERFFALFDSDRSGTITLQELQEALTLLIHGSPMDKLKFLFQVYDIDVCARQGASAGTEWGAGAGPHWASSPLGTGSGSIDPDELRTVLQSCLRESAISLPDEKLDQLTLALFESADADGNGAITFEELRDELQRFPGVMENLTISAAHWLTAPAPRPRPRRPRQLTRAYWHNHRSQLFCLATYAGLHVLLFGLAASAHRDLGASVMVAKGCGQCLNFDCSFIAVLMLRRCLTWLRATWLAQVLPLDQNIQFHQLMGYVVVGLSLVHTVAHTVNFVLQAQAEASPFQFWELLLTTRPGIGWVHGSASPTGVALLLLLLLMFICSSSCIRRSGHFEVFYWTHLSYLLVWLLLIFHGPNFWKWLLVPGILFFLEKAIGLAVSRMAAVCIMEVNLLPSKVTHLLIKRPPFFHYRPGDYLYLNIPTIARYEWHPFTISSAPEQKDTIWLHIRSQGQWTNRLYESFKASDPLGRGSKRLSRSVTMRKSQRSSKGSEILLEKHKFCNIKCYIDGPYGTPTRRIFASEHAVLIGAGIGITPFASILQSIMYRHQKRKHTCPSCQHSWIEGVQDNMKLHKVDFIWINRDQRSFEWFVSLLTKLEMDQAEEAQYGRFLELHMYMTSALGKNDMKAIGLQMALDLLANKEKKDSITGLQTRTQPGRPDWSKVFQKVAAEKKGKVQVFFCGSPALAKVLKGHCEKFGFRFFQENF

Compound	composite z-score [1]	z-score [2]	z-score [3]	z-score [4]	z-score [5]	composite z-score [6]	composite z-score [7]	composite z-score (Torsin-1A (Homo sapiens) [8])	composite z-score (Torsin-1A (Homo sapiens) [9])	composite z-score [10]	z-score [11]	composite z-score [12]	z-score [13]	z-score [14]	z-score [15]	z-score [16]	z-score [17]	z-score [18]	z-score [19]	z-score [20]
CCOC(=CC(=O)OC)CC(O)c1cccc(Cl)c1 (stereo not given)	-0.256	-3.84 (inactive)	0.114 (inactive)	0.584 (inactive)	-0.216 (inactive)	-0.668	-0.204	1.31	0.522	-0.41	1.04 (inactive)	-0.494	4.33 (inactive)	0.101 (inactive)	0.898 (inactive)	-1.72 (inactive)	0.979	0.112 (inactive)	-0.513 (inactive)	-0.131
CC(C)CCC[C@@H](C)[C@H]1CC[C@@]2(C)C3=C(CC[C@]12C)[C@@]1(C)CC[C@H](OC(=O)c2ccc(Br)cc2)C(C)(C)C1CC3 (stereo not given in full)	0.119	-1.17 (inactive)	-0.784 (inactive)	0.21 (inactive)	0.168 (inactive)	0.0916	0.054	0.276	0.409	0.384	3.37 (inactive)	-0.0559	-0.571 (inactive)	-0.957 (inactive)	-0.149 (inactive)	-2.39 (inactive)	1.62	-1.07 (inactive)	0.175 (inactive)	0.929
Cc1c(NC(=O)/C(C#N)=C/C=C/c2ccc(N(C)C)cc2)c(=O)n(-c2ccccc2)n1C	0.48	-0.853 (inactive)	2.09 (inactive)	0.595 (inactive)	-1.4 (inactive)	0.96	0.264	0.314	0.288	0.259	0.504 (inactive)	0.628	16.3 (active)	2.8 (inactive)	-0.164 (inactive)	0.89 (inactive)	-0.466	-2.41 (inactive)	-1.51 (inactive)	-0.807
CC=CC(O)C1C=CC2C(=O)N(c3ccccc3)C(=O)C2N1Nc1ccccc1 (stereo not given)	0.859	0.973 (inactive)	-1.33 (inactive)	0.0501 (inactive)	-0.741 (inactive)	1	0.337	0.358	0.285	0.0322	0.509 (inactive)	0.135	5.52 (inactive)	1.17 (inactive)	0.419 (inactive)	1.17 (inactive)	-0.959	0.209 (inactive)	-4.28 (inactive)	-2.42
COc1cc(CO)cc(I)c1O[C@H]1C=C(C(=O)NCCO)C[C@@H](N(CC2CCCCC2)C(=O)c2ccc(C(F)(F)F)cc2)[C@@H]1O	-0.0143	-0.494 (inactive)	-0.312 (inactive)	2.57 (inactive)	-1.22 (inactive)	-0.0411	-0.0403	0.0494	0.0547	1.23	1.76 (inactive)	-0.0547	1.05 (inactive)	0.447 (inactive)	1.69 (inactive)	0.329 (inactive)	0.597	-0.363 (inactive)	0.916 (inactive)	0.686
Cc1ccc(S[C@]2(C(=O)NCCN3CCOCC3)CC(=O)N(Cc3ccccc3C(F)(F)F)[C@@H]2c2ccc(CO)cc2I)cc1	0.0381	-0.984 (inactive)	-0.487 (inactive)	0.299 (inactive)	4.04 (inactive)	-1.49	-0.157	0.174	-0.38	-0.245	0.0143 (inactive)	0.114	4.93 (inactive)	0.636 (inactive)	2.03 (inactive)	0.278 (inactive)	0.155	2.82 (inactive)	-0.659 (inactive)	1.61
C=C[C@@H](COC(C)=O)NS(=O)(=O)c1ccc(Br)cc1	-0.0143	-2.37 (inactive)	-0.446 (inactive)	0.904 (inactive)	0.344 (inactive)	0.0981	-0.0589	0.825	0.357	-0.0658	0.032 (inactive)	-0.0464	-0.0045 (inactive)	-0.446 (inactive)	-0.123 (inactive)	0.0804 (inactive)	-0.0771	-0.34 (inactive)	-0.487 (inactive)	-0.833
Cc1ccc(F)cc1S(=O)(=O)N[C@@H]1CCN(Cc2ccc(Oc3ccccc3)cc2)C1	-0.123	-4.83 (inactive)	0.913 (inactive)	0.677 (inactive)	0.865 (inactive)	-0.235	-0.0403	0.575	0.251	1.07	-12.2 (active)	0.266	7.61 (inactive)	1.9 (inactive)	0.701 (inactive)	1.19 (inactive)	-0.766	-0.615 (inactive)	-1.08 (inactive)	-1.67
